Data taken from PubChem BioAssay AID2029 (NMMLSC, 2009).
Screen size: about 320,000 compounds; about 210 (0.066%) were called active. This is one part of a sample in which actives are shown more often than they occur.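 How the source made its calls: active means GFP response relative to DMSO above a set limit, near the screen mean plus 3 SD (cut at about 150% in these data); inconclusive means Fewer than 70 cells measured for a yeast strain; inactive means the rest.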

Assay: modulators of CIT2-GFP expression in yeast, primary screen, S. cerevisiae, GFP fusion, multiplex flow cytometry, MLPCN library (AID 2029);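 further: ratio of well median GFP fluorescence to mean of DMSO wells on the plate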
Conditions: S. cerevisiae CIT2-GFP strain, 3 h, at 10 µM, stronger effect = higher value, 100 means same as DMSO wells

Compound	GFP response vs DMSO
O=c1[nH]c(CN2CCN(S(=O)(=O)c3ccc4c(c3)OCCO4)CC2)nc2sc3c(c12)CCCC3	101% (inactive)
CCSC1=NCCN1S(=O)(=O)c1ccc(F)cc1	151% (active)
O=C(NCc1cc(F)cc(C(F)(F)F)c1)C1CCC(=O)N(C2CCCC2)C1 (stereo unspecified)	98.4% (inactive)
COc1cc(NS(=O)(=O)c2ccc(N/C=C(\C=O)c3nc4cc(Cl)ccc4o3)cc2)nc(OC)n1	103% (inactive)
COc1ccc(S(=O)(=O)NCCOc2ccccc2)cc1F	94.3% (inactive)
Cc1cccc(C)c1NC(=O)C(Cl)C(=O)c1ccccc1 (stereo unspecified)	87.7% (inactive)
O=S(=O)(c1ccc(Br)cc1)N1CCC(c2nc3ccccc3[nH]2)CC1	111% (inactive)
COc1ccc([C@H]2CC(=O)C=C(/C=C/c3ccc(Cl)cc3)C2)cc1	104% (inactive)
O=C(N/N=C1\CCSC1)c1cc(Cl)ccc1O	102% (inactive)
CCn1c(/C=C/Nc2ccccc2)[n+](CC)c2ccc(C(=O)OCC(F)(F)F)cc21	97.8% (inactive)
CCc1n[nH]c(=S)n1/N=C/c1c[nH]c2ccc(Br)cc12	106% (inactive)
O=C(COC(=O)c1cc(S(=O)(=O)N2CCOCC2)ccc1Cl)NCCc1ccccc1	98.2% (inactive)
Cc1nc(-c2ccc(F)cc2)c(CC(=O)Nc2cc(S(=O)(=O)N3CCCCC3)ccc2C)s1	99.9% (inactive)
COc1cc([N+](=O)[O-])cc([N+](=O)[O-])c1NC(=O)N1CCOCC1	110% (inactive)
CCn1c(SCC(=O)Nc2nc(C)cs2)nnc1C(C)NC(=O)c1ccccc1 (stereo unspecified)	101% (inactive)
CC(=O)N1CC2(C)CN(C(C)=O)CC(C)(C1)C2=O	107% (inactive)
Cc1cc(C)cc(NS(=O)(=O)c2ccc(Oc3ncc(C(F)(F)F)cc3Cl)cc2)c1	99.4% (inactive)
COc1cccc(NC(=O)CN(C)C(=O)c2cc(C3CC3)nn2-c2ccccc2)c1	106% (inactive)
CCN(CC(=O)Nc1cc(Cl)ccc1C)C(=O)Cn1c(=O)cnc2ccccc21	110% (inactive)
COc1ccc(-c2nc(CS(=O)(=O)CC(=O)NCc3cccc(Br)c3)c(C)o2)cc1	150% (active)
O=C(O)C1CCN(C(=O)c2cc(F)cc3c2OCOC3)CC1	109% (inactive)
C=CCNc1nc(Nc2ccc(Cl)cc2)nc(OC)n1	87% (inactive)
Oc1cccc2ccc(/C=C/c3ccc(Br)s3)nc12	98.5% (inactive)
Nc1ccc(C(=O)OCC(=O)NC2CCS(=O)(=O)C2)cc1[N+](=O)[O-] (stereo unspecified)	91.7% (inactive)
Cc1ccc2nc(N(CCN(C)C)C(=O)C3=COCCO3)sc2c1	161% (active)
COc1cc(OC)cc(-c2c(C#Cc3ccsc3)c3cc(-c4ccc(SC)cc4)ccc3n2C)c1	109% (inactive)
